This passage reports binding signal results from article PMC12136788.

The labels stand for the following.
T1: UNK ZnF1-6 (called full-length) (human, UniProt Q9C0B0 30-357)
T1 sequence: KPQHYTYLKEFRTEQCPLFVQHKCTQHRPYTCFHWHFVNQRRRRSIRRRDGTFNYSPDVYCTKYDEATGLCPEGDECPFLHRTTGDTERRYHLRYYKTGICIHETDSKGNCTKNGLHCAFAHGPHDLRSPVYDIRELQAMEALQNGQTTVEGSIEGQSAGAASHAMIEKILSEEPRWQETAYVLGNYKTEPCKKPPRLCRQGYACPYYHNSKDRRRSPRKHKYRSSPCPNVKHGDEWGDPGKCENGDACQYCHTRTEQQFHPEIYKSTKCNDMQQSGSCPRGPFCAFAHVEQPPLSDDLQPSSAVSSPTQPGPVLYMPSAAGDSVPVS

B1: chr3:125228010:125228111:-|3pUTR|ENSG00000163848|msi1|total|mutant (ssRNA)
RNA: GGGAGUUCUACAGUCCGACGAUCAGUUCUCUUCAUAUUUCAUAACUACAUUUCAAUAAUUCUAAACUUUCUACAUUGAUUUUCCGAUACUUAUUUUUCAAGCUUGGUUUCUCAGCUGAUCAGAUGAAUUUAUUCAACUUCAAUCAACAGAGGAUUGAGCAUCA
B2: chr20:3933335:3933436:-|3pUTR|ENSG00000101236|msi1|total|mutant (ssRNA)
RNA: GGGAGUUCUACAGUCCGACGAUCUUACAACACCUGCUAUCAAAUCAUCUAAGCUGAAAACAUGAGAUGCGCUUGGAAAGGCCCCGUCAGAAGCCAUUUCCUCUUAUCAUUUCCCUCUCCUAUGCACCAGUAAGGCCCGUCCAGCAACAGAGGAUUGAGCAUCA
B3: chr7:103374401:103374592:-|CDS|ENSG00000170615|control|control|control (ssRNA)
RNA: GGGAGUUCUACAGUCCGACGAUCCCUGCCCUAUGGGAGCUGCUGUUCCACAGCAUUCAUGAUGCAGUUUUAGGCAGCCAACUUAGAGAGGCACUUGCUGAACAGGAAGCCUCGGCUCCCCCUUCCCAGGAGGACUUGGAGCCCCAACAGAGGAUUGAGCAUCA
B4: chr11:64204363:64204470:+|3pUTR|ENSG00000168439|unk|FALSE|unique (ssRNA)
RNA: GGGAGUUCUACAGUCCGACGAUCGCCCUCGAGUUCCAUGUCUCUUUCCCCUGCCCCUAGUUGCUGUCUCGGCUGCUCUCCCAUAGUUGGUUUUUUUUUUAUUUGGGGCAGUGGGCAUGUUAUGGGGAGGGGAGGGGGUUCUUCCAACAGAGGAUUGAGCAUCA
B5: chr11:134247321:134247422:+|3pUTR|ENSG00000151502|unk|FALSE|unique (ssRNA)
RNA: GGGAGUUCUACAGUCCGACGAUCCCUUUUCAGAGCAUGAGGUCAGGCUCUGUAUCCCUCCUUUUCCUAGCUGAUAUUCUAACUAGAAGCAUUUGUCAAUUCCUUUGCCUCCCAACUGACAACACACGUUCAUUUUCCAACCUUCAACAGAGGAUUGAGCAUCA
B6: chr5:97028609:97028710:+|3pUTR|ENSG00000113441|msi1|FALSE|bound_elsewhere (ssRNA)
RNA: GGGAGUUCUACAGUCCGACGAUCUUGCAAAAGCCAAGGUAAAGCCAGGAUCGCUGCCAAGUUGUUUGCACUCUUUGGAGUUCUAGUUAGCUCAGGGCCUGACUGUAUUUUUCAUCCAUCUUUUCUGAAGUGUCUUUGGGCAGUCAACAGAGGAUUGAGCAUCA
B7: chr22:21921976:21922077:-|3pUTR|ENSG00000100034|msi1|FALSE|unique (ssRNA)
RNA: GGGAGUUCUACAGUCCGACGAUCGACUGCAGUGGGCUCGGAUAGGCCCAUUGAGGUUUUUAGAAAAGCAGGAUUUGUUUUGUUAGGGAGGCAUGAUUUUGGUGAGAUCUUUCUGGAAGAGUUUUCCGCCUCUUUGUGAUGCUGCAACAGAGGAUUGAGCAUCA
B8: chr8:100258838:100258944:-|CDS|ENSG00000034677|unk|FALSE|unique (ssRNA)
RNA: GGGAGUUCUACAGUCCGACGAUCAGUGAAUUUGAGGCUCCAUCCCUCAGUGACAGUAUGCCUUCUGUAGCAGAUUCUCACUCUAGUCAUUUUUCUGAAUUUAGUUGUUCUGACCUAGAAAGCAUGAAAACUUCUUGUAGUCAUCAACAGAGGAUUGAGCAUCA
B9: chr1:228494639:228494729:+|3pUTR|ENSG00000168159|msi1_unk|FALSE|overlapping (ssRNA)
RNA: GGGAGUUCUACAGUCCGACGAUCGCCAUCGUGUCUCAUCUUGCUGUUAUCUCUAGCUCUUUCCCUCCUCCCAUUUCCUUUAGUAGUUGAAUUUUGCAAAGCUUGUAGCAGUAGCUCAGUUGCCUGCAGCAUCCUUGUGUGUAGCAACAGAGGAUUGAGCAUCA
B10: chr1:180885099:180885158:+|3pUTR|ENSG00000143324|msi1_unk|FALSE|overlapping (ssRNA)
RNA: GGGAGUUCUACAGUCCGACGAUCAGCUGAAGCUAUGCCUUAUUAUGCAUCCACAUGUAUGGUCCCUGUAGCGUGACCUUUACUAGCUCUGAAUCAGAAGACAGAGCUAUUUCAGAGGCUCUGUGUGCCCUCACUAGAUAGUUUCAACAGAGGAUUGAGCAUCA
B11: chr16:87831719:87831834:-|3pUTR|ENSG00000103257|msi1_unk|total|mutant (ssRNA)
RNA: GGGAGUUCUACAGUCCGACGAUCCCUGCGUUUGGAGGCCCCUGGGCUCUCACCCAGUCCCCACCCGCCUGCAGAGAGGGAACCCGGGCACCCCUUGUUUCUGUUGUUCCCGUGAAUUUUUUUCGCUAUGGGAGGCAGCCGAGGCAACAGAGGAUUGAGCAUCA
B12: chr1:88684422:88684524:+|5pUTR|ENSG00000065243|unk|total|mutant (ssRNA)
RNA: GGGAGUUCUACAGUCCGACGAUCUCGAUGAACCGGACGGAAUAAGCCGCGCCUCCAGCAGGGGCUGCGCCUCCAUGAAUCCCCCGUUGUUUUUUUUUUUUUCUUUCUCUCCCCUCUCCUCACCCCCACCCCGAGCCCCGUCCCCAACAGAGGAUUGAGCAUCA
B13: chr1:88684422:88684524:+|5pUTR|ENSG00000065243|unk|FALSE|unique (ssRNA)
RNA: B12 RNA with C83U, C84A
B14: chr14:75134463:75134564:-|3pUTR|ENSG00000170348|msi1|FALSE|unique (ssRNA)
RNA: GGGAGUUCUACAGUCCGACGAUCCUGUUUGGACUAUGUUUUCUUUUCUUCUCCCACUUGCUCAGCAGCUUGGGCUUCCAUUCUAGUUCUUUUACCAAGAUUUUUGUGUGACCAUGUUGACUUCAUUUGGAUUGCCCUCUUUCACAACAGAGGAUUGAGCAUCA
B15: chr17:58090057:58090109:+|3pUTR|ENSG00000264364|msi1_unk|FALSE|overlapping (ssRNA)
RNA: GGGAGUUCUACAGUCCGACGAUCGGGUAGGAUUAGCUUGAAUCUUUUUUUUCUUUACAUUUUUCUCCUGUCUGCUCCCUGCUUAGCCCUCAGUUUCCUCAUUCCUCUGGAGUUCUCUUAGAGCAGCCCCUGUUGUUAGUUGGCCAACAGAGGAUUGAGCAUCA

Changes are numbered by the printed parent chain. Whole data set: some 5,800 sequences, median “enrichment r” near 0.68, cut for the highest 2% near 11. Only a selection was taken, and the highest values are over-represented in it overall.

For the assay, the target named is T1, UNK ZnF1-6 (called full-length). Nature of the assay: nsRBNS (natural sequence RNA bind-n-seq); RBNS binding buffer (assumed for nsRBNS): 25 mM Tris pH 7.5, 150 mM KCl, 3 mM MgCl2, 0.01% Triton X-100, 500 ug/ml BSA, 20 U/ml SUPERase-In, 4 C; UNK is unkempt and MSI1 is Musashi-1; names of the RNAs are library labels; protein concentration not given here; high values mean tight binding.
In turn, B1 showed a binding signal of 15.6 enrichment R. For B2, the binding signal was 0.525 enrichment R. In the case of B3 it was 0.733 enrichment R. The result for B4 reads 20.5 enrichment R. The result for B5 reads 2.72 enrichment R; that for B6, 0.475 enrichment R; that for B7, 0.813 enrichment R. B8 gave a binding signal of 13.2 enrichment R. Take B9: the binding signal came out at 14.7 enrichment R. With B10, the binding signal turned out to be 2.64 enrichment R. The result for B11 reads 0.698 enrichment R. The result for B12 reads 3.43 enrichment R; that for B13, 39 enrichment R; that for B14, 0.995 enrichment R. In the case of B15 it was 4.34 enrichment R.
